# TSHR agonist = qHTS Assay for Agonists of the Thyroid Stimulating Hormone Receptor | Potency, µM (highest dose often 57.1 µM), inactives show at the top dose activation, hits mostly activators | HEK293-CNG-TSHR cells (CNG channel as cAMP sensor), membrane potential dye, cAMP | AID 926, 2007 | 0.48% of 73,000 active; active = well fitted activation curve with a large enough effect in the main read-out, with a control signal flat, not every such curve was filed as active; inconclusive = small, poorly fitted or top-dose-only effect, or a change in a side signal; inactive = no such curve, though single readings can be large or run the other way; % of control where 0% means no effect;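 also: the control signal comes from parental cells without the receptor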
#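 HEK 293 cells stably expressing TSHR and a modified CNG channel, with CNG-only parental cells as counterscreen, were preloaded 60 min at room temperature with membrane potential dye containing 100 uM RO 20-1724. Compound exposure was 30 min, and depolarization was read as fluorescence at 590 nm.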
# Casp1 inh = qHTS Assay for Allosteric/Competitive Inhibitors of Caspase-1; Caspase-1 enzyme, Ac-WEHD-AFC fluorogenic rate; P29466; AID 900, 2007; 0.03% of 75,000 active; Potency, µM (series often up to 57.5 µM), without a hit: top-dose activity change, negative = inhibition, most hits filed as inhibitors;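 also: plate controls were vehicle for no effect and no substrate for full effect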
# HEK293 cAMP cs = qHTS Assay for Agonists of the Thyroid Stimulating Hormone Receptor: Activators of Intracellular cAMP Concentrations in Parental HEK 293. parental HEK293 CNG cAMP sensor, membrane potential fluorescence. Potency, µM (titrated, usually from 57.1 µM), without a hit: at the highest dose activation, actives largely listed as activators. 2.5% of 73,000 active; also: % of control where 0% means no effect; nearly all actives have a fitted effect of over 55% in size
#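 Parental HEK 293 cells stably expressing a cAMP-gated CNG channel were loaded with membrane potential dye containing 100 uM RO 20-1724 for 60 min. Compound added for 30 min; depolarization read as fluorescence intensity at 590 nm.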
# Casp7 inh = qHTS Assay for Allosteric/Competitive Inhibitors of Caspase-7. P55210. recombinant caspase-7, Ac-DEVD-AFC fluorescence rate. AID 889, 2007. Potency, µM (doses to about 57.5 µM), for the others: at the highest dose activity change, negative = inhibition, most hits filed as inhibitors. 0.02% of 75,000 active; active = well fitted inhibition curve with a large enough effect in the main read-out, with a control signal flat, not every such curve was filed as active; inconclusive = small, poorly fitted or top-dose-only effect, or a change in a side signal; also: % of control where 0% means no effect
# ALOX15 inhib = qHTS Assay for Inhibitors of 15-hLO (15-human lipoxygenase); purified 15hLO-1, xylenol orange hydroperoxide absorbance; Potency, µM (series often up to 57.1 µM), without a hit: top-dose activity change, negative = inhibition, actives largely listed as inhibitors; 1.4% of 74,000 active; also: % is scaled to controls: 0 for no effect and ±100 for the full control effect; nearly all actives have a fitted effect of over 55% in size
#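 Hydroperoxide formed from arachidonic acid (50 uM) by purified human 15hLO-1 (40 nM) oxidizes ferrous iron, and the ferric-xylenol orange complex is read at 573 versus 405 nm. Compounds were preincubated 15 min; reaction ran 6 min at room temperature.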
# ERK AVP block = qHTS Assay for Inhibitors of the ERK Signaling Pathway using a Homogeneous Screening Assay | HEK293-V1b, vasopressin-stimulated pERK AlphaScreen | Potency, µM (doses to about 57.5 µM), for inactives: at the top dose activity, negative = inhibition, usual class: inhibitors | 0.99% of 72,000 active; also: % is scaled to controls: 0 for no effect and ±100 for the full control effect; nearly all actives have a fitted effect of over 55% in size
#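 qHTS, compounds titrated on V1b-expressing HEK293 cells. Preincubation 30 min at 37C, vasopressin 25 nM for 5 min, lysis 10 min, bead incubation 5 hr at room temperature.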
# * marks the source's active call; other numbers are inactive results; ? = inconclusive; . = no result shown; ! = repeats disagree; [ ] = dose if it differs, or a comment. Only some compounds are listed: those with a hit (about 4.8% of all), similar ones and a draw of the others. Unless noted, calls follow the shape of the dose curve; as a rule, active = well fitted curve in the direction sought with a large enough effect; inconclusive = small, poorly fitted or top-dose-only effect, or another doubt; inactive = no such curve, though single readings can be large; an effect the other way counts as inactive or inconclusive. Potency is read from the fitted curve at half-maximal effect.
SMILES,TSHR agonist,Casp1 inh,HEK293 cAMP cs,Casp7 inh,ALOX15 inhib,ERK AVP block
COC(=O)c1cc(COc2ccc3oc(C)c(C(=O)OC)c3c2)c(C)o1,?,-4%,16µM*,-4%,-9%,-9%
Cn1c(C(=O)N2CCCC(C(=O)NCCCSC3CCCCC3)C2)cc2sccc21 (stereo not given),?,-1%,?,-6%,?,16µM*
Cn1cccc1C(=O)N1CCC[C@@]2(CCN(c3ccccc3)C2)C1,27%,-3%,25%,-4%,-30%,?
C=CCn1c(SCC(=O)NCc2ccco2)nc2sc3c(c2c1=O)CCCCC3,?,0%,?,-3%,4%,-21%
CCNc1ncc2nc(C)c(=O)n(Cc3cccs3)c2n1,?,-16%,?,-18%,2%,16µM*
S=C([S-])NCCNC(=S)[S-].[Zn+2],4%,1%,28%,-10%,13µM*,29%
CCNc1ncc2nc(-c3ccc(F)cc3)c(=O)n(CCOC)c2n1,6%,.,9%,?,9%,-20%
Cc1noc(C)c1-c1ccc2ncnc(N3CCC(C(=O)O)CC3)c2c1,3%,-1%,-1%,-5%,-8%,-11%
O=c1c(-c2ccc(F)cc2)nc2cnc(Nc3ccccc3)nc2n1C1CC1,5%,-7%,0%,-8%,-15%,7%
CCOc1ccc(OCC)c(NC(=O)C2COc3ccccc3O2)c1 (stereo not given),?,-3%,32µM*,0%,-9%,12%
CC(=O)c1ccc(C2C=CC(O)C(CO)O2)cc1 (stereo not given),-9%[11.4 µM],1%[11.5 µM],-1%[11.4 µM],1%[11.5 µM],7%[11.4 µM],21%[11.5 µM]
CCOC(=O)c1cccc(NC(=O)CSc2nc3cccnc3n2C)c1,?,-1%,?,0%,-9%,25µM*
O=C(CCc1ccc(O)cc1)c1c(O)cc(O)cc1O[C@@H]1O[C@@H](CO)[C@@H](O)[C@@H](O)[C@H]1O,-3%,.,7%,.,.,.
O=C(Nc1cccc(Oc2ccc3c(c2)C(=O)NC3=O)c1)c1ccco1,.,0%,15%,0%,16µM*,-28%
O=c1c(O)c(-c2ccc(O)c(O)c2)oc2ccccc12,-10%,-6%,-6%,-18%,2µM*,?
Cc1cccc(OCc2nc(C#N)c(NCc3ccc4c(c3)OCO4)o2)c1,?,-5%,16µM*,-3%,-23%,-13%
COC(=O)c1ccc(C)cc1,-3%,-6%,-5%,1%,-4%,20%
Cc1cccc2cc(CN(CC3CCCO3)C(=O)c3ccncc3)c(=O)[nH]c12 (stereo not given),-3%,-3%,1%,-1%,-2%,-12%
COc1ccc(OCCC(=O)OCC(=O)NCc2ccco2)cc1,0%,-4%,1%,-5%,13µM*,-18%
Cc1c(C(=O)Nc2ccccc2)sc2nc(-c3ccccc3)cn12,?,0%,32µM*,-2%,-14%,5%
CC(C)CN1CCCC2(CCN(C(=O)c3cc(C(F)(F)F)cc(C(F)(F)F)c3)CC2)C1,?,-3%,?,-2%,1%,0%
CN(C)c1ccc(-c2nc(N(C)Cc3ccco3)c3ccccc3n2)cc1,16%,?,-4%,-23%,-1%,-5%
CCOC(=O)c1c(C)n(OCc2ccccc2)c2ccc3nonc3c12,?,.,10µM*,?,-7%,66%
O=C(Nc1ccccc1N1CCN(c2ccccc2)CC1)C1CCCCC1,?,0%,7.9µM*,1%,4%,3%
COC(=O)c1cc2sc(Cl)cc2n1CC(=O)N1CCCc2ccccc21,?,0%,?,-4%,-13%,0%
SMILES,TSHR agonist,Casp1 inh,HEK293 cAMP cs,Casp7 inh,ALOX15 inhib,ERK AVP block
O=C(COC(=O)c1ccco1)NCc1ccco1,?,-4%,?,-3%,-21%,-3%
CCOC(=O)C1=C(C)NC(=O)NC1C (stereo not given),4%,3%,0%,4%,5%,-9%
Cc1ccccc1OCc1nc2ccccc2c(=O)n1/N=C/c1ccco1,?,1%,16µM*,-1%,-16%,20%
CCOc1ccc2[nH]c(=O)c(CN(Cc3cccs3)Cc3nnnn3C(C)(C)C)cc2c1,?,-1%,25µM*,-2%,-8%,-1%
Clc1ccc([C@@H](c2ccccc2Cl)C(Cl)Cl)cc1,20µM*,.,12%,.,.,.
S=c1ccss1,.,-5%,.,-8%,7.9µM*,-16%
O=C(O)C(Cc1ccccc1-c1ccccc1)C(=O)O,3%[11.4 µM],1%[11.5 µM],16%[11.4 µM],2%[11.5 µM],-5%[11.4 µM],19%[11.5 µM]
CCCCOc1cccc(OCCCC)c1C(=O)Nc1cc(C)on1,?,0%,2µM*,0%,-17%,20%
COC(c1ccccc1Br)C(C)/C=C/CCO (stereo not given),-4%[11.4 µM],-1%[11.5 µM],-2%[11.4 µM],-1%[11.5 µM],1.6µM*,16%[11.5 µM]
COc1ccc(OC)c(NC2=NC3(CCCC3)N=C(N)N2)c1,2%,0%,2%,-1%,-4%,-9%
COc1cc(CO)cc(Br)c1OCC(=O)O,25µM*,-1%,13%,-3%,?,-17%
Fc1ccc2[nH]c3c(N4CCN(c5ccccc5)CC4)ncnc3c2c1,18%,-4%,31%,-6%,-2%,10µM*
O=C(c1ccco1)N1CCN(S(=O)(=O)c2ccc(C3CCCCC3)cc2)CC1,?,2%,25µM*,-2%,-10%,24%
COc1nc(-c2ccccc2)ccc1-c1noc(COc2ccccc2)n1,?,?,32µM*,-5%,?,48%
Cc1cccc(CNc2ccnc(-c3ccccc3CN(C)C)n2)c1,?,2%,5µM*,1%,2%,31%
CN(C)c1ccnc(-c2cccc(NS(C)(=O)=O)c2)n1,11%,4%,9%,0%,3%,-11%
Nc1ncnc2c1nc(Sc1ccc(Cl)cc1)n2[C@@H]1O[C@H]2COP(=O)(O)O[C@@H]2[C@H]1O,5%,1%,-3%,-1%,-2%,-17%
COc1ccc(NC(=O)N2CC[C@@]3(CCCNC3)C2)cc1,7%,-2%,12%,-2%,-10%,10%
O=C(O)CCc1ccc(-c2ccccc2)n1CC(=O)O,6%,-1%,12%,-4%,-14%,-20%
